From the supplement of paper PMC6555819

What follows are sequences tested on PPARa:RXRa (NR concentration 270 nM, RXRa partner concentration 90 nM) (assay: PBM binding z-score (relative to random genomic background probes); higher = stronger binding; sequences stand for … in GC…GCGATTGACAGCGTAGAATGAAGG).
Procedure: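 Protein-binding microarray (Agilent 4x180K custom design, double-stranded 60-nt probes: 5' GC cap, 34-nt variable region, 24-nt constant primer region; full probe sequence given). Purified or IVT nuclear receptor:RXRα heterodimers (3:1 NR:RXRα, mostly 270:90 nM) or homodimers were incubated for 1 h in PBS with 2% milk and no ligand, then detected with Alexa488 antibodies. Fluorescence from o1-orientation probes (~5 replicates averaged) was converted to z-scores against 500 random hg19 background probes. Variable regions are seed direct-repeat (DR0–DR5) sites, all their single-nucleotide variants and half-site ablations.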

| Sequence | PBM binding z-score |
| --- | --- |
| CGTCAAAGATCAAGGTAACGTAACAGAAAGCAGC | 0.962 |
| AGAATGAGGTTACCAAAGGTCAGGGAAACGCTTG | 5.55 |
| CCTACTGGGCCAAAGGTGATTGATTCCAATGCTC | 4.5 |
| ACTCGGTGGACAAAGGTCAGAGCTACGCCAGTGA | 4.25 |
| CGTCAAACTTCAACTAAGGTAACGTAAAGCACGC | 0.493 |
| TATAAAGGGTCAAAGGCCAGAGTACGAATGTCGA | 6.43 |
| ACTCGGAGGACAAAGGTCAGGGCTACGCCAGTGA | 4.98 |
| TCTCGGAGGACACAAAGGTCAGAGCTTTCCAGAG | 3.86 |
| CGTCCAAGGTCATTGGAGGTCAGTGAAGACAGAT | 5.85 |
| TCTTGTAGATCGATAGAGGTTAAGAAAGTGCGCT | 1.48 |
| CCTACTGGGCCAAAAAGGTCATTGATGCCGATAA | 4.51 |
| TACCCTAGGTCATTGGGCCAGTATAGTACGCATC | 4.06 |
| CCTTACGGGTCCCTCCAGGTTATAGCATCGGAGT | -0.0853 |
| CTCGAAAGGTCGTGCTCAGATGAGTATACCAAAC | 4.71 |
| ATATGTAGGTTAGCTGAGGTCATTCAGACTAGGC | 4.55 |
| AGTCAAAGTTCAGGACGACGTAACGTAAAGCACG | 2.98 |
| GTTACAGGGTCAAGGCCAGAGTACGCGTATTGAT | 5.59 |
| AACGAAAGGTCGAAGGTGAGTATACCCACCCGAA | 4.89 |
| ATCGAAAGGTCGAAGGTGCGTATACCCACCCGAA | 4.12 |
| ATATGTAGGATAGCTGGGGTCATTCAGACTAGGC | 4.6 |

| Sequence | PBM binding z-score |
| --- | --- |
| GCTAGTTGGTCAGTAAAATGTCACACACCGGTCG | -0.0403 |
| CGTCTAAGGTCATAGGAGGTCAGTGAAGACAGAT | 6.24 |
| CCTACTGGGCCGTTCAGAGGTCATTGATCATATG | 3.56 |
| TAGCCTAGGTCGTTCAGGGGCCAGTATAGAAAGC | 0.74 |
| CAAACGAGGTCAAAGGTCAAAGTCGAGCCAACCA | 7.69 |
| AGAATGAGGTTAAACGTAGATCAGGGAAGAAAGT | 4.4 |
| ATATGTAGGTTAAGCGTCATTCAGGTTGGTTCGC | 4.16 |
| CGAACTAGGTCAAAGGACATTGAAAGGCGACGTA | 6.03 |
| CGTCCAAGGTCAATGCTAGATCAGTGAAAGCATT | 4.78 |
| ATATGTAGGTTAACTGGGGTCATTCAGACTAGGC | 5.96 |
| CCGACGGGGGCAAAGGTTACCATACTCAGTACGA | 6.41 |
| CGTCCAAGGTCAGCGGGTCAGTGAAAGCGACGTG | 4.79 |
| CGAACTAGGTCACCCAGGACAGTGAATACATTGA | 4.82 |
| CGAACAAGGTCATTGACAGGACAGTGAATAGTAA | 5.93 |
| CGTCAAAGTTCAACTGAGGTAACGTAAAGCACGC | 5.29 |
| CGAACTAGGTCAAGGCCAGTGAATCTCCGCACGC | 5.04 |
| CGTCCAAGGTCAAAGGTCATTGAAGAGATGACGG | 7.33 |
| GCTGCTAGGTCAACTGATGGCCAGCTAAAGCTCG | 3.6 |
| CGTCCAAGGTCGAAGGTCAGTGAAGAGATGACGG | 4.7 |
| TCTGCTAGGTCAACGATGGTCAGTTAATCTGCTA | 3.04 |
